Measured values taken from article PMC12136788.
Substitutions are numbered along the chain they refer to. In all, about 24,000 sequences were measured (“enrichment r”: median about 0.99, highest 2% from about 3.7 on). Shown is part of a subset that was picked to be rich in the highest values.

T1: UNK ZnF1-3 (human, UniProt Q9C0B0 31-174)
T1 sequence: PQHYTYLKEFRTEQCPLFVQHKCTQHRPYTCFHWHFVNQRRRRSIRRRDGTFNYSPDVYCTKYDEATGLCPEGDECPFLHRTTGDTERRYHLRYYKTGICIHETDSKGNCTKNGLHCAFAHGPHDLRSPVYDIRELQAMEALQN

B1: 60597838_60597958_3500_3pUTR_ENSMUSG00000049323_ENSMUST00000056907|mouse|control|control (ssRNA)
RNA: GGGAGUUCUACAGUCCGACGAUCUUUUUGGGAGCUACUUCCUUAAUGAACCAGGAGCAGCUGCUACUGUCCUUCUGGAGGGCCAUGUGCCACCUCUGCUCAGCCCACAUCACACACUGCCCAGGGCUAUGUUGCAACUAUAACCAACAGAGGAUUGAGCAUCA
B2: chr17:45757878:45757879:+_ENSG00000108424_ENST00000290158|hu_hu|FALSE|FALSE (ssRNA)
RNA: GGGAGUUCUACAGUCCGACGAUCUGGCCUAGCUUCUACUAAUUUCAGUACAUCCUUCCCAAAUGCUGUACAUAAGUCCCCUAUUAGUCCAGCAGCACAAGCUACUACUCCAUCUGUGUGAUCCUCAUCUCCAGCAAUGUGGUCCAACAGAGGAUUGAGCAUCA
B3: chr19:16452684:16452685:+_ENSMUSG00000024639_ENSMUST00000025541|perfect_dup|FALSE|FALSE (ssRNA)
RNA: GGGAGUUCUACAGUCCGACGAUCGUUUAAGAACAGAAUCACAGAGGAGUUCUGGAACCAGGGGUAGGUGAUAAUUGUUCUAAAGAGUGCUUUGCUCUCCUCCAUGCGGUUCUCAUUGUCUGACUCCACAAGAACUUGAUCAUACAACAGAGGAUUGAGCAUCA
B4: chr5:128448638:128448639:+_ENSG00000066583_ENST00000173527|hu_mus|hu_hu_hu_mus_False|98_98 (ssRNA)
RNA: GGGAGUUCUACAGUCCGACGAUCGGCACUCGCCUUAAUUAGAUUCUGAAUUUCCUUGAACUUCGGGUGGUCUUUGUCAGCCACCAGCUGUAGGAGGACAGCCUCACUAGUGGUCACGAUGAUCCCAGUGCGGGCAAGACGCUCCAACAGAGGAUUGAGCAUCA
B5: chr17:57737884:57737885:+_ENSG00000141367_ENST00000269122|hu_mus|motif|central (ssRNA)
RNA: GGGAGUUCUACAGUCCGACGAUCGUUUCCCUGGGCGAAGAGAGCAUUAAAUUUCCGGGCAAAGAGUUCUUCAGCACCAGCGGAGUUGUUCCGCACAGCCAUUCUCAGAGCCAAGUCAGGAUUUUGUAGGACAUUGGUGAUAUACAACAGAGGAUUGAGCAUCA
B6: chr3:101400026:101400027:-_ENSG00000114391_ENST00000394077|hu_mus|FALSE|FALSE (ssRNA)
RNA: GGGAGUUCUACAGUCCGACGAUCCUACCACACUAGCGUUUCCCACCAACUCUGGGGGCAGAGACCUUCACAGGCUUCACAAUCUUUUGUUUAGGUGCUGCCUUUGUGGGGGCCUUGGCAGCAGCCAUUGCUGUCUUCUUUGAUCAACAGAGGAUUGAGCAUCA
B7: chr2:48026839:48026840:+_ENSG00000116062_ENST00000540021|hu_hu|hu_hu_hu_mus_False|18_58 (ssRNA)
RNA: GGGAGUUCUACAGUCCGACGAUCAUAGUGAGCCACUAGCGUCCUAAAUCUGGAACAGUGGCGGUCAUCCGAAAACUGACCUAUGAAAAACUUGCCCAGUGAAGUGUCCACAAAGCACACACCAUAUACACGAGUGUGACCAGACAACAGAGGAUUGAGCAUCA
B8: chr16:23113652:23113653:+_ENSMUSG00000022884_ENSMUST00000115341|mus_mus|FALSE|FALSE (ssRNA)
RNA: GGGAGUUCUACAGUCCGACGAUCCCACAAGUAUAUUAUUAAAUGAUAGAGAACAUCUAAUACAACCAUUUCUACAUAACUAGUAAAUGAAUUUCUAAGAAAAAAAGAUUUUACAGACCCCAUCUUUUAUACCCACCCCCAACACAACAGAGGAUUGAGCAUCA
B9: 131763144_131763264_1223_3pUTR_ENSMUSG00000079037_ENSMUST00000091288|mouse|control|control (ssRNA)
RNA: GGGAGUUCUACAGUCCGACGAUCUCACCUUGUACUCUGGGUACAAGUCAGGGGAUACACCAGUAUUUAUUCACUAGACCAAAACAAAGCCCCAACUAGCCAGCAGUUAUUUGGUGUUAUAUUCUUAUUGGCCCGGUGUUAGCACAACAGAGGAUUGAGCAUCA
B10: chr5:67446008:67446009:+_ENSMUSG00000037736_ENSMUST00000038188|mus_mus|FALSE|FALSE (ssRNA)
RNA: GGGAGUUCUACAGUCCGACGAUCGCCCCCAAGGGUAAGUAACACAAAUGUCUCCGGGAAUACAGUAUAUAUUAUCAGACUAGUGUCUUUGCAUUAAAAAAAAAAAAAGUUAUAGUUCAGAGUCAGAACUCGCUGGGGUAUCUACAACAGAGGAUUGAGCAUCA
B11: chr5:32794366:32794367:+_ENSMUSG00000014956_ENSMUST00000015100|mus_mus|FALSE|FALSE (ssRNA)
RNA: GGGAGUUCUACAGUCCGACGAUCAGAAGAGAGCCAGCUAUCCAAGGCUUGUCAAAAAGGAUUCUCAUGUUCUGUGAAUCUAAAAACAAACAAACAACAAAAACCCCAAAAAACAAAACCAAUGCAGGUGAGGGUAAUACCAGACAACAGAGGAUUGAGCAUCA
B12: chr10:70744696:70744697:+_ENSG00000165732_ENST00000354185|hu_hu|motif|central (ssRNA)
RNA: GGGAGUUCUACAGUCCGACGAUCUUAAAUUAGAAAAUAUUUUCUUUGUAGAAAAUAGUAAAAAUUAUAACAUUUACCAAGCGGACCCAACAAGUUCAUUUAAACCAAAAAGUAGCUAAAUACAUUAUACAUUUAUAAAUACAGCAACAGAGGAUUGAGCAUCA
B13: chr2:202488911:202488912:-_ENSG00000155755_ENST00000286196|hu_mus|hu_hu_hu_mus_False|8_98 (ssRNA)
RNA: GGGAGUUCUACAGUCCGACGAUCAUUGAAACAUUUUCAUAAUAUUGCAGUAGCAUUUCAGCAUUAUGUAACAAAAGCUCAAUUGUAAAUACAUGUAUCUUAUAAAAAUACACUUAAAAACACGAGUAAAAAUGGGAGGCGCCACAACAGAGGAUUGAGCAUCA
B14: 35171164_35172336_3352_CDS_ENSMUSG00000029104_ENSMUST00000080036|mouse|control|control (ssRNA)
RNA: GGGAGUUCUACAGUCCGACGAUCGGGGGCACUCGCUGCUAGCAAGUUUCCAGCCAAAAUCAAGGCAUCCUGAUGGGCUGAGAGAUCCAGUGGGAACCAAGCUGAUGAAAGCAAGGUGAGAAUCAUGGAGGCCAUCCCAACAGUCAACAGAGGAUUGAGCAUCA
B15: chr1:182620099:182620100:+_ENSMUSG00000058729_ENSMUST00000085803|mus_mus|motif|central (ssRNA)
RNA: GGGAGUUCUACAGUCCGACGAUCAACAACAAAGCUUUUAUAAAUUAUGAUAAAUUAAAAUAUUUAUUAUUAUAAUUGAUCGGUAGAACCAUGUCCCACUGUCAGUAUAUGAAACAUACACUUAAGUCCGUGUUUCCCAUCUGUCAACAGAGGAUUGAGCAUCA
B16: chr7:108213676:108213677:+_ENSG00000128590_ENST00000249356|hu_hu|FALSE|FALSE (ssRNA)
RNA: GGGAGUUCUACAGUCCGACGAUCUCCAUGAAAUCUAUUUUCAGUCUGUACUGUAUGCUGAUUGGUAGAGUCAAAACCACUAAAAGAAAACAUUUUCUCCAUAUCUUCAAACAUGUCAUCAAAUAAUCCACCUCCAAAAGAAAACAACAGAGGAUUGAGCAUCA
B17: chr15:91426070:91426071:+_ENSG00000140564_ENST00000268171|hu_mus|FALSE|FALSE (ssRNA)
RNA: GGGAGUUCUACAGUCCGACGAUCGGCAGCCAUGGGAAGGGCAGGGUGGGUGUGGGCAUGAGAAGGUCAAGGGUCCAGCUGCUACCCCCAUUAAAAAUACAAAAAAAAAAAAAAAAAAGAAUCAGCAUCUAAAGUGAAUAAUCACAACAGAGGAUUGAGCAUCA
B18: chr4:95690885:95690886:+_ENSMUSG00000028572_ENSMUST00000156910|mus_mus|mus_mus_mus_hu_False|78_88 (ssRNA)
RNA: GGGAGUUCUACAGUCCGACGAUCUUUAGAAAAUGUUAAAUACCAUGAGCAUGCUAAGUAAUUUUAAUAUUUUAUUUUACCAGAAGUCACAGGCAAGCAGACACUACAAGAAUAUAUGAAAAUGAAACUCAACAAUAUAACUGUCAACAGAGGAUUGAGCAUCA
B19: chr5:67446008:67446009:+_ENSMUSG00000037736_ENSMUST00000038188|mus_mus|motif|central (ssRNA)
RNA: B10 RNA with U80G, A81G
B20: chr14:89307221:89307222:+_ENSG00000165533_ENST00000346301|hu_mus|hu_hu_hu_mus_False|18_78 (ssRNA)
RNA: GGGAGUUCUACAGUCCGACGAUCUCCUGUUUGGUUAGUGCCAGGGAGCUUCAAAGACGUUCCAGGGCGUGGGACCUGAGCAAUAGCAUUUUCAUCCAGGAUCAUUUCAGCAAUUCCUUCCUGAUCUACAUCAAUUUCAUCUAUCAACAGAGGAUUGAGCAUCA
B21: chr7:7679991:7679992:-_ENSG00000106399_ENST00000396682|hu_hu|hu_hu_hu_mus_False|68_88 (ssRNA)
RNA: GGGAGUUCUACAGUCCGACGAUCUGGGAUGAAUCUUUUCCAGCUUCCCUACGAAGCACACGGGCCGGUCGAUGAAUUGUGGUAACAUGCUGGCGUUGACGCGCGCUUUGGGGAGCUGCAUUAUGUCCUCCAUGAUUCUGCCGCCAACAGAGGAUUGAGCAUCA
B22: 96788939_96789059_3507_CDS_ENSG00000066739_ENST00000359933|human|control|control (ssRNA)
RNA: GGGAGUUCUACAGUCCGACGAUCACAAACAUCUUUCAAGGAAUGAGCACCUCCUUCCUCUUCCUCCUGGUAGUGACCAUCAUUCUCCUCUUCUUCUUCAGCUGCAAUUCUCUCCAAAAUGGAAUGCAUGGCUGGUGGAUUUAUCAACAGAGGAUUGAGCAUCA

The binders below were run against T1, UNK ZnF1-3 (assay: nsRBNS (natural sequence RNA bind-n-seq); RBNS binding buffer (assumed for nsRBNS): 25 mM Tris pH 7.5, 150 mM KCl, 3 mM MgCl2, 0.01% Triton X-100, 500 ug/ml BSA, 20 U/ml SUPERase-In, 4 C; UNK is unkempt and MSI1 is Musashi-1; names of the RNAs are library labels; protein concentration not given here; high values mean tight binding).
B1 showed a binding signal of 0.845 enrichment R.
B2 was tested, and the binding signal was 1.02 enrichment R.
In the case of B3, the binding signal is reported as 0.726 enrichment R.
Work on B4 yielded a binding signal of 0.728 enrichment R.
B5 was tested, and the binding signal was 2.06 enrichment R.
For B6, the binding signal was 0.756 enrichment R.
B7 showed a binding signal of 1.26 enrichment R.
B8 showed a binding signal of 3.96 enrichment R.
With B9 the binding signal was 0.474 enrichment R.
B10 gave a binding signal of 5.07 enrichment R.
Work on B11 yielded a binding signal of 1.31 enrichment R.
B12 showed a binding signal of 3.65 enrichment R.
In the case of B13, the binding signal is reported as 0.677 enrichment R.
With B14 the binding signal was 1.2 enrichment R.
With B15 the binding signal was 7.41 enrichment R.
With B16 the binding signal was 1.22 enrichment R.
Binder B17 has a binding signal of 19.6 enrichment R.
For B18, the binding signal was 3.29 enrichment R.
Work on B19 yielded a binding signal of 3.48 enrichment R.
Binder B20 has a binding signal of 0.843 enrichment R.
For B21, the binding signal was 0.498 enrichment R.
Binder B22 has a binding signal of 1 enrichment R.
